Test results taken from PubChem BioAssay (EPA / NIEHS).
The source made the active and inactive calls. How the source made its calls: active means hit-call score of the fitted dose curve at least 0.9, where 1 is the maximum; inactive means score below 0.9.

Assay: ATG_GRE_CIS: Attagene CIS-FACTORIAL HepG2 Assay for human Glucocorticoid Response Elements (GRE) (AID 2282947)
Conditions: HepG2 GRE cis-reporter, Attagene multiplex mRNA; actives raise or lower the signal
Method in brief: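 Multiplexed cis-reporter mRNA induction, HepG2, 24 h post-dose. RT-PCR, FAM-labelled, HpaI-digested amplicons by CE. Bidirectional fit vs DMSO.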

outcome, inactive:
C=CC(C)(C)C
CCCCCCCCCCCCCOP(=O)(O)O
NC(=O)OCC(COC(N)=O)c1ccccc1
CCCCC(CC)COCC1CO1 (stereo not drawn)
CC=CC(=O)N(CC)c1ccccc1C
CN1C(=O)N(C)C(O)C1O (stereo not drawn)
COc1ccc2nc(N)sc2c1
CCOCC(=O)O
Nc1ncn([C@@H]2O[C@H](CO)[C@@H](O)[C@H]2O)c(=O)n1
OC1CCCC1
O=c1c2ccccc2oc2ccccc12
CC(=O)NS(=O)(=O)c1ccc(N)cc1
CCCCCCCC/C=C\CCCCCCCC(=O)OCCO
O=C1c2ccccc2C(=O)C1c1nc2ccccc2c(Br)c1O
C[C@]12CCC(=O)C=C1CC[C@@H]1[C@@H]2C(=O)C[C@@]2(C)[C@H]1CC[C@]2(O)C(=O)CO
CC1(C)S[C@@H]2[C@H](NC(=O)COc3ccccc3)C(=O)N2[C@H]1C(=O)O
COc1c2ccoc2cc2oc(=O)ccc12
O=c1[nH]nc(-c2ccc([N+](=O)[O-])o2)o1
C=C[Si](OC(C)=O)(OC(C)=O)OC(C)=O
COc1cc(NC(=O)CC(C)=O)c(OC)cc1Cl
O=C(O)CCCC[C@@H]1SC[C@@H]2NC(=O)N[C@@H]21

AC50, active:
CC(=O)OCC(=O)[C@@]12N=C(C)O[C@@H]1C[C@H]1[C@@H]3CCC4=CC(=O)C=C[C@]4(C)[C@H]3[C@@H](O)C[C@@]12C 0.189 µM
Cc1ccc(C(C)c2ccc(C)c(C)c2)cc1C 24.8 µM
